From article PMC7862700, “An all-to-all approach to the identification of sequence-specific readers for epigenetic DNA modifications on cytosine”

How the values were obtained:
Experiment in all cases: DAPPL (digital affinity profiling via proximity ligation, sequencing); 10 mM Tris-HCl pH 7.5, 50 mM NaCl, 1 mM DTT, 4% glycerol, room temperature, 30 min; GST-TFs on glutathione beads, 16-mer random dsDNA library, 0.1% formaldehyde crosslink after washing; high values mean tight binding
FLI1 = target: T1, FLI1 (Homo sapiens, UniProt Q01543 1-452); settings: protein: recombinant; tags: N-terminal GST; dsDNA, one strand shown
T1 sequence: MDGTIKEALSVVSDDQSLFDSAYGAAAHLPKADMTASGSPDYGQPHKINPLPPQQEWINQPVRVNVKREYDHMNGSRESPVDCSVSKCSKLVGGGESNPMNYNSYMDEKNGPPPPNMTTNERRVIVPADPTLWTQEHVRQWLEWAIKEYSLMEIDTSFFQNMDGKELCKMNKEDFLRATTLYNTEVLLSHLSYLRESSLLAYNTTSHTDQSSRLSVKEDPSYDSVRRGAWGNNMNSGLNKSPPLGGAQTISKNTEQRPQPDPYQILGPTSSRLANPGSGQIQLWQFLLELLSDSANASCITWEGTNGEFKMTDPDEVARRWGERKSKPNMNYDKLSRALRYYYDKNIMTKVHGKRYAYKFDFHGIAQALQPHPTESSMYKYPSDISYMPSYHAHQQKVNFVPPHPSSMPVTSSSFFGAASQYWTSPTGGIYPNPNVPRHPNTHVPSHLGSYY
How it was run: (§1)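 Each value of binding signal is a hexamer's read frequency for a factor divided by the same hexamer's frequency in the tag-only sample. Barcoded, bead-captured GST fusions of human transcription factors made in yeast were pooled with that sample and incubated with 200 nmole of a random double-stranded 16-mer DNA library in Tris/NaCl/DTT/glycerol buffer at room temperature for 30 min. Washing, 0.1% formaldehyde crosslinking, proximity ligation, PCR and Illumina NextSeq500 sequencing followed.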

ELK1 = target: T2, ELK1 (Homo sapiens, UniProt P19419 1-428); settings: protein: recombinant; tags: N-terminal GST; dsDNA, one strand shown
T2 sequence: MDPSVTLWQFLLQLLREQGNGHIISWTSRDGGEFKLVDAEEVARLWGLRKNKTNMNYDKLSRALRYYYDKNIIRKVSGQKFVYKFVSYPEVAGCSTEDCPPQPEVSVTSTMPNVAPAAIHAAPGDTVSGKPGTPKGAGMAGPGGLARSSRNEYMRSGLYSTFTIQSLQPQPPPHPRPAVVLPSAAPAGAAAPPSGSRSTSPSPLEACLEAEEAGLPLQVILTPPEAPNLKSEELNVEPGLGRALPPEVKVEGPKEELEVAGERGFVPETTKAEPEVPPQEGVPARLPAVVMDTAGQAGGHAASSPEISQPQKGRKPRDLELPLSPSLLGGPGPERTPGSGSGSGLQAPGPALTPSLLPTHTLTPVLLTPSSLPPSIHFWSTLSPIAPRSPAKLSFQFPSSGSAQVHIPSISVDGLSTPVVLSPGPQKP
How it was run: as §1

GABPA = target: T3, GABPA (Homo sapiens, UniProt Q06546 1-454); settings: protein: recombinant; tags: N-terminal GST; dsDNA, one strand shown
T3 sequence: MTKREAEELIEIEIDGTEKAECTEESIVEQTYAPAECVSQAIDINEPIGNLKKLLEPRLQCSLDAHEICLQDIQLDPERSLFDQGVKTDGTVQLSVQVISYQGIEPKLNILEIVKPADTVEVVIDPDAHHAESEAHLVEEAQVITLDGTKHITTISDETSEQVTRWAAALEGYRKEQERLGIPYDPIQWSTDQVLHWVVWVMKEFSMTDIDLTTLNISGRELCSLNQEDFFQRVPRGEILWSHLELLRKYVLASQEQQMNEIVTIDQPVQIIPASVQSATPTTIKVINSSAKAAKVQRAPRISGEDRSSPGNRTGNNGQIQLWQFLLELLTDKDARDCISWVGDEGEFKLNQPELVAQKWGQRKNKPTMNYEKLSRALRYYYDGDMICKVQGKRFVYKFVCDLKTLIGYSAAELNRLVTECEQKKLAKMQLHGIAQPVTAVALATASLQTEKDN
How it was run: as §1

ERG = target: T4, ERG (Homo sapiens, UniProt P11308 1-479); settings: protein: recombinant; tags: N-terminal GST; dsDNA, one strand shown
T4 sequence: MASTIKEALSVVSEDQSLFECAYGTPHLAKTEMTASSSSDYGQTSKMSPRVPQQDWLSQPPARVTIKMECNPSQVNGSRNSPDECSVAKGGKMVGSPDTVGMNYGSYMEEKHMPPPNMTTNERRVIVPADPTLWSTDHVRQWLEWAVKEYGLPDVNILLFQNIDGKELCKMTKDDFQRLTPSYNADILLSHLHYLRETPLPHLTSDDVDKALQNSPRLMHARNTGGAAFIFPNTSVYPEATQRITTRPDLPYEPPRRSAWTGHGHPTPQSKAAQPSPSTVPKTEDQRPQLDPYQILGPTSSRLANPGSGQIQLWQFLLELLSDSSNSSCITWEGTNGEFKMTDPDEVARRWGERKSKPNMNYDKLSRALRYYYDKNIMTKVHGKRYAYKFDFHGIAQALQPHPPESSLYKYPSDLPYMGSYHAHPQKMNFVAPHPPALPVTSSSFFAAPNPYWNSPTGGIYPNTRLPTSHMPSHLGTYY
How it was run: as §1

ELF1 = ELF1 (Homo sapiens, UniProt P32519 1-619); settings: protein: recombinant; tags: N-terminal GST; dsDNA, one strand shown
How it was run: as §1

EHF = target: T5, EHF (Homo sapiens, UniProt Q9NZC4 1-300); settings: protein: recombinant; tags: N-terminal GST; dsDNA, one strand shown
T5 sequence: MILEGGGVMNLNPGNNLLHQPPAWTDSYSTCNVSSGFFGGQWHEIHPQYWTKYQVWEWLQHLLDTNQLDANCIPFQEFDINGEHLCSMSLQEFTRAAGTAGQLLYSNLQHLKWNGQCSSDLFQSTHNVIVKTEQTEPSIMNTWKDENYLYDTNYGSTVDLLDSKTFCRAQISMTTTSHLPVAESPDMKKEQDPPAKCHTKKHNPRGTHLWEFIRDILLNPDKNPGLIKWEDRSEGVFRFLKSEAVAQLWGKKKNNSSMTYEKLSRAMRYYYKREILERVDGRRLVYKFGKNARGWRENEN
How it was run: as §1

SPI1 = SPI1 (Homo sapiens, UniProt P17947 1-270); settings: protein: recombinant; tags: N-terminal GST; dsDNA, one strand shown
How it was run: as §1

SPIB = SPIB (Homo sapiens, UniProt Q01892 1-262); settings: protein: recombinant; tags: N-terminal GST; dsDNA, one strand shown
How it was run: as §1

ELK3 = target: T6, ELK3 (Homo sapiens, UniProt P41970 1-407); settings: protein: recombinant; tags: N-terminal GST; dsDNA, one strand shown
T6 sequence: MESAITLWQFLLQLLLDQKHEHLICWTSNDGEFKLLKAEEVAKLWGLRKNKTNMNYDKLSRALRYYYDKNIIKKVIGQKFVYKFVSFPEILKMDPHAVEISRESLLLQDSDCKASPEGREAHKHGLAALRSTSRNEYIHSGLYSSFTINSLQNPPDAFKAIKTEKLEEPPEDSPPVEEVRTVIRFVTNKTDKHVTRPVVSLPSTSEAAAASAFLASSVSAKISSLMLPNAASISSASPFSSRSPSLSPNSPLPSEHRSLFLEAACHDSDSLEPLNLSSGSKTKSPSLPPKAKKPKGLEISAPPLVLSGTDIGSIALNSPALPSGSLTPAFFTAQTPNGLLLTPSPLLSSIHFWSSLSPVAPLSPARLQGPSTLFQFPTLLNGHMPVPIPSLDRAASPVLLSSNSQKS
How it was run: as §1

FEV = target: T7, FEV (Homo sapiens, UniProt Q99581 1-238); settings: protein: recombinant; tags: N-terminal GST; dsDNA, one strand shown
T7 sequence: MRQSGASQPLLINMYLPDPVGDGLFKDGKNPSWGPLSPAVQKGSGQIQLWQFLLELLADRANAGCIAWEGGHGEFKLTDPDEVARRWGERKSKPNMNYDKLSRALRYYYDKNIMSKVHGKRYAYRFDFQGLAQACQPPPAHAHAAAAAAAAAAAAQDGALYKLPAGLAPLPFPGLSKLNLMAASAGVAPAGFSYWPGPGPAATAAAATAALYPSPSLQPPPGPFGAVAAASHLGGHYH
How it was run: as §1

ETV5 = ETV5 (Homo sapiens, UniProt P41161 1-510); settings: protein: recombinant; tags: N-terminal GST; dsDNA, one strand shown
How it was run: as §1

HSF1 = HSF1 (Homo sapiens, UniProt Q00613 1-529); settings: protein: recombinant; tags: N-terminal GST; chain copies: 3; dsDNA, one strand shown
How it was run: as §1

SPIC = target: T8, SPIC (Homo sapiens, UniProt Q8N5J4 1-248); settings: protein: recombinant; tags: N-terminal GST; dsDNA, one strand shown
T8 sequence: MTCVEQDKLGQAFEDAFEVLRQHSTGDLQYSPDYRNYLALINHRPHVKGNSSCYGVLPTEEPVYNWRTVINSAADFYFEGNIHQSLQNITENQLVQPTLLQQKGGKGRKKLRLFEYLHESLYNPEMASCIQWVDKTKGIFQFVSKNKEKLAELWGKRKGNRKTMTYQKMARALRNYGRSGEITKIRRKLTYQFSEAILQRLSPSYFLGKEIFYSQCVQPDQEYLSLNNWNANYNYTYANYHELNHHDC
How it was run: as §1

ELF4 = ELF4 (Homo sapiens, UniProt Q99607 1-663); settings: protein: recombinant; tags: N-terminal GST; dsDNA, one strand shown
How it was run: as §1

ELK4 = target: T9, ELK4 (Homo sapiens, UniProt P28324-2 1-405); settings: protein: recombinant; tags: N-terminal GST; dsDNA, one strand shown
T9 sequence: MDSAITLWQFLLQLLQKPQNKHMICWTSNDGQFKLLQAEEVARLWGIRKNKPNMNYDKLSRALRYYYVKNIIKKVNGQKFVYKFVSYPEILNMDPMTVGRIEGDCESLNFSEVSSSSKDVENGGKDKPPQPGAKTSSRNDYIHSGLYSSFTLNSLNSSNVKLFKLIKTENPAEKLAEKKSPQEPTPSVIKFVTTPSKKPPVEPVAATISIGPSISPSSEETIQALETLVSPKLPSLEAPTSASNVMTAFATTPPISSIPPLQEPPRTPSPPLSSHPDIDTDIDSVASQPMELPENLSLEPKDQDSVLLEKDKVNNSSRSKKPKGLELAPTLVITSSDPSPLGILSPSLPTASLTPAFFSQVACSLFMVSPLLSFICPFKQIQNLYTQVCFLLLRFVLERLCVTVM
How it was run: as §1

ETV2 = target: T10, ETV2 (Homo sapiens, UniProt O00321 1-342); settings: protein: recombinant; tags: N-terminal GST; dsDNA, one strand shown
T10 sequence: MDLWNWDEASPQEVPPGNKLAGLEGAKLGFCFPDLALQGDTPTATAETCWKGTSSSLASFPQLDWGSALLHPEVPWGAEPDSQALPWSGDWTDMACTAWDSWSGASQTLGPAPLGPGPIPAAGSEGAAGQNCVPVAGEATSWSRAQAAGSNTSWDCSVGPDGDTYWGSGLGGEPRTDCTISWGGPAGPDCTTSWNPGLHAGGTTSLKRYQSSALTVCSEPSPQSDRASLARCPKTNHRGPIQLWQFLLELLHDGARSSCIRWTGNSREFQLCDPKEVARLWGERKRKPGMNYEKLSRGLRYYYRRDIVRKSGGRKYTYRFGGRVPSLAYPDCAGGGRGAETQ
How it was run: as §1

ELF3 = target: T11, ELF3 (Homo sapiens, UniProt P78545 1-371); settings: protein: recombinant; tags: N-terminal GST; dsDNA, one strand shown
T11 sequence: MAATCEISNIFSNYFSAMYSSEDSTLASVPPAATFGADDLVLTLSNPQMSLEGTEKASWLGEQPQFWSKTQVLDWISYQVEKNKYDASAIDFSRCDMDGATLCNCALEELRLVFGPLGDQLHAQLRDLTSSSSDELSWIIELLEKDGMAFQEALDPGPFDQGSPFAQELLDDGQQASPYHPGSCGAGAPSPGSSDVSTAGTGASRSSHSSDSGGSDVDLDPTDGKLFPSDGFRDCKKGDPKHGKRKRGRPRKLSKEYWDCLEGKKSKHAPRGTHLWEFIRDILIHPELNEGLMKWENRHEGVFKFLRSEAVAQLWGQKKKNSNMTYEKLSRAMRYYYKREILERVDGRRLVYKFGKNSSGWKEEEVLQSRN
How it was run: as §1

ETV1 = ETV1 (Homo sapiens, UniProt P50549 1-477); settings: protein: recombinant; tags: N-terminal GST; dsDNA, one strand shown
How it was run: as §1

Sequence of ETV5 (P41161 whole entry): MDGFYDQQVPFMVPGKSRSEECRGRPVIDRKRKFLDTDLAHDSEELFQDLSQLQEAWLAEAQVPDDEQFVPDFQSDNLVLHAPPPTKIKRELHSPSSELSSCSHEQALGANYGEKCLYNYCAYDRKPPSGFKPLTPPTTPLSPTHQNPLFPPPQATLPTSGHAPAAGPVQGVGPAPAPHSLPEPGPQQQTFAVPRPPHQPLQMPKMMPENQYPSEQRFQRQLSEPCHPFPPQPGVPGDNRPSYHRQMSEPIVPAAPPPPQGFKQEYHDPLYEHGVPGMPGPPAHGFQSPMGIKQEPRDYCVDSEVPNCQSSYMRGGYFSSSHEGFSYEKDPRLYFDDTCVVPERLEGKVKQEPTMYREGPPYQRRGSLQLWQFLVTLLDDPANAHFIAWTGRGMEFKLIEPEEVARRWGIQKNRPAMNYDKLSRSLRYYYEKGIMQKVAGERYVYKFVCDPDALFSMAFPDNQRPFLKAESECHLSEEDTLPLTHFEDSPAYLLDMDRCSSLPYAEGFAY
Sequence of ELF1 (P32519 whole entry): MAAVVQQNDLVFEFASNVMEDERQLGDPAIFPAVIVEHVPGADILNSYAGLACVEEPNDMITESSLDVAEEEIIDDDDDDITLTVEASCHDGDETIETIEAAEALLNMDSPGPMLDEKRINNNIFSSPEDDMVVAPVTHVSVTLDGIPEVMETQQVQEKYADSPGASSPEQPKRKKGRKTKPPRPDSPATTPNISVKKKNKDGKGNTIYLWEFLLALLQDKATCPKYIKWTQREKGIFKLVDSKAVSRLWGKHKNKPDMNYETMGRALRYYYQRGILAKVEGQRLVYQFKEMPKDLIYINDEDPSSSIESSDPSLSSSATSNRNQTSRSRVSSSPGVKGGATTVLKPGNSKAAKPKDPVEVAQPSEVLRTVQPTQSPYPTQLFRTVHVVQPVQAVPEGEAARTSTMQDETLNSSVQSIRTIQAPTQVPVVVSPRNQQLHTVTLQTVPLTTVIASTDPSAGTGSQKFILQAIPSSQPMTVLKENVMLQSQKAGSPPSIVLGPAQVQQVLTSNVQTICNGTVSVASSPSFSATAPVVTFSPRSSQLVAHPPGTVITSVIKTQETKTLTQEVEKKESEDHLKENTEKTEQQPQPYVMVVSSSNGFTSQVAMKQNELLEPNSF
Sequence of HSF1 (Q00613 whole entry): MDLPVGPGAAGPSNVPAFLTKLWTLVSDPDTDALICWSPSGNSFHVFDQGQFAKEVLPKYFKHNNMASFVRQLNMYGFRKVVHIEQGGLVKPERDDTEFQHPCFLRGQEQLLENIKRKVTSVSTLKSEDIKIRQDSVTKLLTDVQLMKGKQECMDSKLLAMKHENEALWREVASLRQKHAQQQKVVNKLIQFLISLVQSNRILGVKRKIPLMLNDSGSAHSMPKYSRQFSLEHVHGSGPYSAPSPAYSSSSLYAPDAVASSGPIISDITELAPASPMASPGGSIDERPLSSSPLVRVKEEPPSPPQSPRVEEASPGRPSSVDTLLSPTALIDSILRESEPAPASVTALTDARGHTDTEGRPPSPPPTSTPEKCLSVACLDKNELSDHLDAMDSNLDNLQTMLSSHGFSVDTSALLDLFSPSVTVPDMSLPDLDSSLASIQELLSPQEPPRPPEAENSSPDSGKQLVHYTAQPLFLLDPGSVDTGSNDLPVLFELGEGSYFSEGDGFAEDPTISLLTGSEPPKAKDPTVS
Sequence of SPIB (Q01892 whole entry): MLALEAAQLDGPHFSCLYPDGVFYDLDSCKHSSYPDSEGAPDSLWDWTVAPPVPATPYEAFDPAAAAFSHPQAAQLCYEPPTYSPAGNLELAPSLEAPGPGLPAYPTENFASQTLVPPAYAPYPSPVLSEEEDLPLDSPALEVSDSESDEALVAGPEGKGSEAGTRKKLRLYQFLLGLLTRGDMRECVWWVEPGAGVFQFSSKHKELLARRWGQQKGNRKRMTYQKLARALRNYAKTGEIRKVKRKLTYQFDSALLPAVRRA
Sequence of ELF4 (Q99607 whole entry): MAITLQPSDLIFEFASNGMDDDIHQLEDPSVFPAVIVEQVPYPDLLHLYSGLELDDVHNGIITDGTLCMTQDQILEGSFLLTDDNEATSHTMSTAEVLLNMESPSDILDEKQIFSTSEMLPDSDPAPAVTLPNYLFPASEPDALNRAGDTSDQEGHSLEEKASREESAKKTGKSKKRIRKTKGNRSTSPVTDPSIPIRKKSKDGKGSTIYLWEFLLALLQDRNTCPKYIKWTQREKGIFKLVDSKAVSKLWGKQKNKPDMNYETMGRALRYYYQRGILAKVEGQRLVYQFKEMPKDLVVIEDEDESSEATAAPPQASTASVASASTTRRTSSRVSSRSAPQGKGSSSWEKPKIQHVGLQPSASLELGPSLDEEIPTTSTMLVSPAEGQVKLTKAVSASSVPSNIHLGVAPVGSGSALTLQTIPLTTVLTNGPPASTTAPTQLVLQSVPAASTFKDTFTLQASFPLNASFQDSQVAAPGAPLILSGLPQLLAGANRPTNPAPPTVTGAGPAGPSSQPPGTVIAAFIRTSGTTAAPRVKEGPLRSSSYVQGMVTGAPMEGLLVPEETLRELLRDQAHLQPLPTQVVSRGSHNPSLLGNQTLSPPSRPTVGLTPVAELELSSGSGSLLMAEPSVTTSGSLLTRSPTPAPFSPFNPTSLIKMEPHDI
Sequence of ETV1 (P50549 whole entry): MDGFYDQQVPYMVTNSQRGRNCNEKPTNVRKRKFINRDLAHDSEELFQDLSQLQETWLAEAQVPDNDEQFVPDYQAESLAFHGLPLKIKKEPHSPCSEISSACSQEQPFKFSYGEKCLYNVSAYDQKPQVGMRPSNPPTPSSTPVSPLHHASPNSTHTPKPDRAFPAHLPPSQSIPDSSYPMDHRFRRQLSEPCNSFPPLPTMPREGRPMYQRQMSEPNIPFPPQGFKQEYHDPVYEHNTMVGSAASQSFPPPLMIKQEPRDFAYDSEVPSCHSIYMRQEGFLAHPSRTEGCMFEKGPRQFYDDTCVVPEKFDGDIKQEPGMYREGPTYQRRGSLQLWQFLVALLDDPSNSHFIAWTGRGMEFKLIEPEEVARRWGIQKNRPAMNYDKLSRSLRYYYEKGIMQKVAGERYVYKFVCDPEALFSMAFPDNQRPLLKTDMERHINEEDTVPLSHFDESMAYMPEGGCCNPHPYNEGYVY

For CGCGTC, the binding signal (FLI1) was 1.33 fold enrichment (6-mer frequency, TF over GST control), the binding signal (ELK1) was 1.24 fold enrichment (6-mer frequency, TF over GST control) and the binding signal (GABPA) was 1.26 fold enrichment (6-mer frequency, TF over GST control). The binding signal (ERG) was 1.27 fold enrichment (6-mer frequency, TF over GST control), the binding signal (ELF1) was 1.28 fold enrichment (6-mer frequency, TF over GST control) and the binding signal (EHF) was 1.25 fold enrichment (6-mer frequency, TF over GST control). For the same sequence, the binding signal (SPI1) was 1.27 fold enrichment (6-mer frequency, TF over GST control), the binding signal (SPIB) was 1.32 fold enrichment (6-mer frequency, TF over GST control) and the binding signal (ELK3) was 1.08 fold enrichment (6-mer frequency, TF over GST control). For the same sequence, the binding signal (FEV) was 1.2 fold enrichment (6-mer frequency, TF over GST control), the binding signal (ETV5) was 1.06 fold enrichment (6-mer frequency, TF over GST control) and the binding signal (HSF1) was 1.02 fold enrichment (6-mer frequency, TF over GST control). For the same sequence, the binding signal (SPIC) was 1.39 fold enrichment (6-mer frequency, TF over GST control), the binding signal (ELF4) was 1.19 fold enrichment (6-mer frequency, TF over GST control) and the binding signal (ELK4) was 1.48 fold enrichment (6-mer frequency, TF over GST control). For the same sequence, the binding signal (ETV2) was 1.35 fold enrichment (6-mer frequency, TF over GST control), the binding signal (ELF3) was 1.44 fold enrichment (6-mer frequency, TF over GST control) and the binding signal (ETV1) was 1.22 fold enrichment (6-mer frequency, TF over GST control).
